Assay outcomes (PubChem)
p53ts 39C kill – qHTS Screen for Compounds that Selectively Target Cancer Cells with p53 Mutations: Cytotoxicity of p53ts Cells at the Nonpermissive Temperature. H1299-p53A138V viability at 39C, ATP luminescence, 24 h. actives 1.5% (n = 130,000). AID 902, 2007. Potency, µM (top dose mostly 46.1 µM), usual class: cytotoxic; note: nearly all actives have a fitted effect of over 55% in size
Peg3 imprint – qHTS Assay for Compounds that Induce Erasure of Genomic Imprints | mouse ES Peg3-LacZ reporter, beta-gal luminescence, 40 h | Potency, µM (highest dose often 60.7 µM), most hits filed as activators | actives 0.02% (n = 110,000) | AID 1948, 2009
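Readout: BetaGlo luminescence (5 min, room temp) for LacZ from the normally silent maternal Peg3 allele in female Peg3LacZ-Neo ES cells. Cells 300/well, 40 h, 37C, 5% CO2. Data normalized per plate to negative controls.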
IkB sig inh – IkB Signaling; ABC-DLBCL IkBa-CBG/CBR dual luciferase ratio, 4 h; response scale: scaled: untreated 0%, proteasome inhibitor 100%; actives 0.04% (n = 110,000); Potency, µM (titrated, usually from 57.1 µM); active = well fitted curve in the direction sought with a large enough effect in the signal ratio, not every such curve was filed as active; inconclusive = small, poorly fitted or top-dose-only effect, or a change in a side signal; the % refers to the signal ratio;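 note: the direction sought is a rising ratio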
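In this assay, an IκBα–CBG68 fusion accumulates when IKK-driven degradation is blocked; native CBR normalizes for cell number. OCI-Ly3 cells were treated 4 h with compound and doxycycline, then green and red light read after Chroma-Glo addition.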
p53ts 32C kill – qHTS Screen for Compounds that Selectively Target Cancer Cells with p53 Mutations: Cytotoxicity of p53ts Cells at the Permissive Temperature; H1299-p53A138V at 32C, ATP luminescence viability, 24 h; Potency, µM (highest dose often 46.1 µM), usual class: cytotoxic; actives 0.93% (n = 130,000); AID 924, 2007; note: nearly all actives have a fitted effect of over 55% in size
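Viability by ATPlite luminescence after 24 h compound treatment (up to 46 uM) at the permissive 32C. Cells are H1299 carrying p53 A138V. Scale runs from DMSO basal to 100 uM tamoxifen as full kill; AC50 from Hill fits.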
Each line names hits and unclear results; the compound was inactive in the other large screens. Rows were chosen to be rich in hits. Some 1.6% of all compounds tested hit in one or more screens of this group. Unless noted, calls come from the whole dose curve; as a rule, active = well fitted curve in the direction sought with a large enough effect; inconclusive = small, poorly fitted or top-dose-only effect, or another doubt; inactive = no such curve, though single readings can be large; an effect the other way counts as inactive or inconclusive.

Cc1ccc(NC(=O)C(=O)NCC(c2cccnc2)N2CCN(Cc3ccccc3)CC2)cc1 (stereo not drawn)	IkB sig inh inconclusive
CC[C@H](C)[C@@H]1O[C@]2(CC[C@@H]1C)C[C@H]1C[C@H](CC=C(C)[C@@H](O[C@H]3C[C@H](OC)[C@H](O[C@H]4C[C@H](OC)[C@H](O)[C@H](C)O4)[C@H](C)O3)[C@@H](C)C=CC=C3CO[C@@H]4[C@@H](O)C(C)=C[C@H](C(=O)O1)[C@@]34O)O2	p53ts 39C kill 5µM, p53ts 32C kill 10µM (no result: Peg3 imprint)
O=C(Nc1nnc(SCC(=O)N2CCCc3ccccc32)s1)c1ccc2ccccc2c1	p53ts 39C kill 3.2µM (no result: Peg3 imprint, IkB sig inh, p53ts 32C kill)
Cc1ccc(NC(=O)Nc2nnc(SCC(=O)N3CCCCC3)s2)cc1	p53ts 39C kill inconclusive
Cc1c(NS(C)(=O)=O)cccc1-c1nc2ccccc2s1	p53ts 39C kill inconclusive, p53ts 32C kill inconclusive
Clc1cccc(-n2ncc3c(NC4CCCCCC4)ncnc32)c1	IkB sig inh inconclusive
CCCCc1ccc(NC(=O)COc2cccc3c(=O)n(C)ccc23)cc1	none
O=C(Nc1nnc(SCC(=O)N2CCCc3ccccc32)s1)c1ccccc1	p53ts 39C kill 8.9µM (no result: Peg3 imprint, IkB sig inh, p53ts 32C kill)
Cc1nc(NC(=O)c2ccc(Br)s2)sc1C(=O)N(C)C	p53ts 39C kill inconclusive, p53ts 32C kill 12.6µM
Cc1ccc(CN2CCC(CNC(=O)c3cc4ccc5cccnc5c4[nH]3)CC2)cc1	p53ts 39C kill 13µM, IkB sig inh inconclusive, p53ts 32C kill inconclusive
O=C(Cn1ncc2c3ccccc3n(Cc3ccccc3)c2c1=O)NCCc1ccc(Cl)cc1	p53ts 39C kill 13µM
COc1ccc2nc(-c3ccc(N)cc3)[nH]c2c1	p53ts 39C kill inconclusive, p53ts 32C kill 15.8µM (no result: Peg3 imprint, IkB sig inh)
COc1ccc(C2=C(C)C(N3CCC(C(=O)Nc4ccccc4F)CC3)=NS2(=O)=O)cc1	none
CC[C@@H](C)[C@H]1O[C@]2(CC[C@@H]1C)C[C@@H]1C[C@@H](C/C=C(\C)[C@@H](O[C@H]3C[C@H](OC)[C@@H](O[C@H]4C[C@H](OC)[C@@H](O)[C@H](C)O4)[C@H](C)O3)[C@@H](C)/C=C/C=C3\CO[C@@H]4[C@H](O)C(C)=C[C@@H](C(=O)O1)[C@]34O)O2	none (no result: p53ts 39C kill, IkB sig inh, p53ts 32C kill)
NC(=NCc1ccc(Cl)c(Cl)c1)NC(=O)c1nc(Cl)c(N)nc1N	p53ts 39C kill 13µM, p53ts 32C kill 13µM
CCC(=O)Nc1cccc(OCc2cc(=O)n3cc(C)ccc3n2)c1	p53ts 39C kill inconclusive, IkB sig inh inconclusive, p53ts 32C kill inconclusive
Cc1ccc(-n2ncc3c(NC4CCCCC4)ncnc32)cc1C	p53ts 39C kill 12.6µM, IkB sig inh inconclusive
CCOC(=O)Cc1ccc(NC(=O)N2CC(CC)Oc3ccccc32)cc1 (stereo not drawn)	none
COc1ccc(OC)c(NC(=O)CSc2ncc3c(n2)-c2ccccc2N(C)S3(=O)=O)c1	none
Cn1nc(-c2ccc(C(=O)Nc3ccc(OC(F)(F)F)cc3)cc2)c2ccccc2c1=O	IkB sig inh inconclusive
Cc1ccnc(NC(c2cc(C)ccc2O)c2ccc3cccnc3c2O)c1 (stereo not drawn)	p53ts 39C kill 12.6µM, IkB sig inh inconclusive, p53ts 32C kill inconclusive
Cc1ccc(Nc2nc(N)nc(CSc3nncn3C)n2)cc1	p53ts 39C kill 12.6µM, p53ts 32C kill inconclusive (no result: Peg3 imprint, IkB sig inh)
CCC(C)NC(=O)Cn1c(=O)n(Cc2ccc(C(=O)NCc3ccc(C)cc3)cc2)c(=O)c2ccccc21 (stereo not drawn)	p53ts 39C kill 20µM, p53ts 32C kill inconclusive
O=C(Nc1ccc2c(c1)OCO2)c1cccc(F)c1	p53ts 32C kill inconclusive
COc1ccc(Cl)cc1Nc1ncnc2c1nc1n2CCCC1	none (no result: p53ts 39C kill, Peg3 imprint, IkB sig inh)
O=C(N/N=C\c1ccccc1O)c1ccccc1O	p53ts 39C kill 2µM, IkB sig inh inconclusive, p53ts 32C kill 1.3µM
O=C(Nc1ccc(N2CCCC2)cc1)c1cccc(F)c1	p53ts 39C kill 5.01µM, IkB sig inh inconclusive, p53ts 32C kill 7.94µM
Cc1cc(Nc2cccc(C(F)(F)F)c2)nc2ccc(NC(=O)c3cccnc3)cc12	p53ts 32C kill 13µM (no result: p53ts 39C kill, Peg3 imprint, IkB sig inh)
Cc1ccc(C)c(CN2CCC(CNC(=O)c3cc4ccc5cccnc5c4[nH]3)CC2)c1	none
CC(=O)Nc1ccc(NC(=O)CCc2c(C)nc3c(c(C)nn3-c3ccc(C)cc3)c2C)cc1	p53ts 39C kill 7.9µM, IkB sig inh inconclusive
Cc1ccn2cc(C(=O)Nc3ccc4c(c3)OCCO4)nc2c1	p53ts 39C kill 12.6µM, IkB sig inh inconclusive, p53ts 32C kill 12.6µM
Cc1ccc(Nc2nc(N)nc(CSc3nnnn3-c3ccccc3)n2)cc1	none
Cc1nc2ccccc2c2oc(C(=O)N3CCc4ccccc4C3)cc12	p53ts 39C kill 20µM, IkB sig inh inconclusive, p53ts 32C kill inconclusive
O=C(Nc1ccc(N2CCCCC2)cc1)c1ccccc1	p53ts 39C kill 12.6µM, p53ts 32C kill 5.01µM (no result: Peg3 imprint, IkB sig inh)
COc1ccc(C)cc1Nc1cc(C)nc2nc(C)nn12	none
CCN(c1ccccc1)S(=O)(=O)c1ccc(NC(=O)c2nc(S(C)(=O)=O)ncc2Cl)cc1	p53ts 39C kill 3.2µM, p53ts 32C kill inconclusive
C=CCN1C(=O)C2C(C(=O)NCc3ccccc3)C3(C)C=CC2(O3)C1C(=O)NC(C)(C)C (stereo not drawn)	Peg3 imprint 10µM
CCCN1CCN(CCCNC(=O)c2cc3c(s2)-c2ccccc2OC3)CC1	p53ts 39C kill inconclusive, IkB sig inh inconclusive
CSc1ccc(CNC(=O)CCn2ccc3cc(S(=O)(=O)N4CCC(C)CC4)ccc32)cc1	none
Nc1cccc(-c2nc3ccc(N)cc3s2)c1	p53ts 39C kill 3.16µM, IkB sig inh inconclusive, p53ts 32C kill 3.16µM
CCn1cc2nc(SCC(=O)Nc3ccc(OC)cc3OC)n(Cc3ccc(Cl)cc3)c(=O)c2n1	none
CCCN(CCC)c1nc(NC2CCN(C(=O)OCC)CC2)nc(OC)n1	p53ts 39C kill 20µM, IkB sig inh inconclusive
Cc1cc(C)cc(Nc2cc(C(=O)NCCCN(Cc3ccccc3)C(C)C)c3ccccc3n2)c1	p53ts 39C kill 16µM, IkB sig inh inconclusive
CCOC(=O)c1nc(S(C)(=O)=O)ncc1N1CCOCC1	none
Cc1c2cnn(-c3ccccc3)c(=O)c2c(C)n1CCCC(=O)Nc1cccc(F)c1	IkB sig inh inconclusive
COc1ccc(CNC(=O)Cc2ccc(NC(=O)N3CCCCc4ccccc43)cc2)cc1	none
Cc1ccnc(NC(c2ccccc2F)c2ccc3cccnc3c2O)c1 (stereo not drawn)	p53ts 39C kill inconclusive, IkB sig inh inconclusive
O=c1cc(-c2ccccc2)oc2cc(O)c(O)c(O)c12	p53ts 39C kill 0.63µM, p53ts 32C kill inconclusive
COc1ccccc1NC(=O)C1=C(C)Nc2nc(SCc3ccccc3Cl)nn2C1c1cccnc1 (stereo not drawn)	p53ts 39C kill 10µM, IkB sig inh inconclusive
COc1ccc(-c2cc(C(=O)N3CCN(c4ccccn4)CC3)c3ccccc3n2)cc1	p53ts 39C kill 12.6µM, IkB sig inh inconclusive, p53ts 32C kill 12.6µM
CCN(CC)CCCC(C)NC(=O)c1ccc(-n2c(=O)c(=O)[nH]c3ccccc32)cc1 (stereo not drawn)	none (no result: Peg3 imprint, IkB sig inh)
CC(C)c1ccc(NC(=O)C2CCCN(S(=O)(=O)c3ccc4[nH]c(=O)ccc4c3)C2)cc1 (stereo not drawn)	p53ts 39C kill 10µM, p53ts 32C kill inconclusive
Cc1ccc(S(=O)(=O)NC(=O)Nc2ncn[nH]2)cc1	none
Nc1cc(C2CCCC2)nn1-c1ccccc1	p53ts 39C kill inconclusive, p53ts 32C kill 12.6µM
CCN(CCO)CCCC(C)Nc1ccnc2cc(Cl)ccc12 (stereo not drawn)	none (no result: IkB sig inh)
COc1ccccc1C(=O)NC1(C(F)(F)F)C(=O)Nc2c1c(=O)[nH]c(=O)n2-c1ccccc1 (stereo not drawn)	none
Cc1ccc(CNC(=O)c2cc3ccc4cccnc4c3[nH]2)cc1	IkB sig inh inconclusive
COCCn1c(C)cc(C(=O)CSc2n[nH]c(N)n2)c1C	none
